Experimental findings from PubChem BioAssay (EPA / NIEHS) are described below.

Molecules are shown by their SMILES. Active and inactive are the calls of the source. The calls were made as follows: active = hit-call score of the fitted dose curve at least 0.9, where 1 is the maximum; inactive = score below 0.9.

Read-out in this assay: UDP glucuronosyltransferase (UGT1A1), UGT1A1 (gene 54658)
As to the kind of experiment: LTEA_HepaRG_UGT1A1: Life Technologies and Expression Analysis (LTEA) Assay for UDP glucuronosyltransferase (UGT1A1) using HepaRG (AID 2283538). The note with it: mRNA level, 48 h; actives raise or lower the signal. Here is the method:
LTEA_HepaRG is a cell based, multiplexed-readout assay that uses HepaRG, a human liver cell line, with measurements taken at 48 hours after chemical dosing on a 96-well plate.LTEA_HepaRG_UGT1A1 is one of 102 assay component(s) measured in the LTEA HepaRG cell culture assay. It is a marker of Steatosis/NR mediated metabolism.Data from the assay component LTEA_HepaRG_UGT1A1 was analyzed into 1 endpoint. This assay endpoint, LTEA_HepaRG_UGT1A1, was analyzed with bidirectional fitting relative to DMSO as the negative control and baseline of activity. Using a type of inducible reporter, measures of mRNA induction for gain or loss-of-signal activity can be used to understand regulation of transcription factor activity. To generalize the intended target to other relatable targets, this assay endpoint is annotated to the transferase intended target family, where the subfamily is glucuronosyltransferase.
A total of 1060 chemcials from the ToxCast library were tested in eight-point concentration-response experiments. Cell culture and cytotoxicity assays were conducted at Thermo Fisher Scientific's Custom Services facility (Madison, WI). A single lot of human HepaRG cells (Thermo Fisher Scientific, Frederick, MD) was used for the cell culture experiments. 96-well format collagen type I coated plates of human HepaRG cells were prepared using established methods. Briefly, cryopreserved HepaRG cells were thawed, plated at a density of approximately 100,000 cells/well in HepaRG Thaw, Plate, and General Purpose media (HPRG770, Thermo Fisher Scientific), and incubated for 48 hours. 0.5% DMSO was selected as vehicle control to balance the requisite need of DMSO in HepaRG cultures to maintain differentiation (for example, baseline metabolism, proportions of hepatocytes vs. cholangiocytes), while enabling further hepatic receptor pathway activation (for example, PXR and CAR) in response to chemical exposure. 48 hours after plating, the culture medium was replaced with HepaRG Serum-Free Incudtion Media. Cells were exposed to each test chemical in duplicate and maintained in CO2 incubators for another 48 hours. Chemical plates were thawed to room temperature and 200x concentrations of treatment groups were prepared. 8-point conentration-reponse curves were made with the highest exposure at 100 uM, followed by half-log dilutions, all in 0.5% DMSO. Each test plate contained variouse controls, induction positive controls (1mM phenobarbital), cytotoxicity positive controls ([…] aflatoxin B1), vehicle controls (0.5% DMSO), and total lysis controls (0.5% DMSO). Cell morphology images were taken using an Essen IncuCyte FLR automated microscope, with six 96-well plates imaged in about 24 minutes. Images were captured and exported and JPEG files. Spent culture media was transfered to black-well plates for the LDH assay, and remaining media was sorted at -80 C for later use. Cells were treated with RLT buffer and frozen until shipped for gene expression analysis. Total RNA was isolated from the cell suspension in 75 uL of Buffer RLT (Qiagen, Germantown, MD 20874) by Quintiles/Expression Analysis (Durham, NC) using a custom isolation procedure. Total RNA from each plate well was transferred to a preamplification plate. Fluidigm's 96.96 Dynamic ArrayTM (Fluidigm, Amsterdam, the Netherlands) technology was used for gene expression analyses by quantitative reverse transcription polymerase chain reaction (qRT-PCR, performed by Quintiles/Expression Analysis, Durham, NC)89. Standard TaqManTM Assays (Applied Biosystems/ThermoFisher Scientific, Foster City, CA) were used to assess the expression of 93 genes selected based on their selectivity and sensitivity to important hepatic receptors known to be modulated by environmental chemicals; importance in human hepatocyte functionality; and hepatotoxicity. […]
Take `Cc1c(C(=O)O)c(O)cc2c1C(=O)c1c(O)c([C@@H]3O[C@H](CO)[C@@H](O)[C@H](O)[C@H]3O)c(O)c(O)c1C2=O`: the result was inactive.
The same measure, in the same setting: then `CCCCc1ccc2c(n1)[C@@H](c1ccc(OC)cc1C[C@H](C)C(=O)O)[C@H](C(=O)O)[C@H]2c1ccc2c(c1)OCO2`, with “inactive”; and `Cc1ccc(C(C)C)c(O)c1`, with “inactive”; and `CCCCCCCC=O`, with “inactive”.
The same measure, in the same setting: then `CN1CCN(Cc2cc(-c3ccc4[nH]c(=O)oc4c3)co2)[C@@H](c2ccc(F)cc2)C1`, with “inactive”; and `COCCOC[C@H](CC1(C(=O)NC2CCC(C(=O)O)CC2)CCCC1)C(=O)Oc1ccc2c(c1)CCC2` (stereo not given in full), with “inactive”.
For the molecule `Nc1ccccc1N`, the AC50 is 85 µM (active).
Consider `O=c1[nH]cc(F)c(=O)[nH]1`, for which the molecule was called inactive.
With `Cc1ccc2ncccc2c1`, the molecule was classed as inactive.
Take `Cc1ccc(C)c(O)c1C`: the result was inactive.
With `CN[C@H]1CC[C@@H](c2ccc(Cl)c(Cl)c2)c2ccc(S(N)(=O)=O)cc21`, the AC50 was 37 µM (active).
Consider `CCNc1cccc(C)c1`, for which the molecule was called inactive.
Same read-out and setting: then `CC(=O)Oc1ccccc1C(=O)O`, with “inactive”; and `C1CCC(SSC2CCCCC2)CC1`, with “inactive”.
Consider `O=c1c(O)c(-c2ccc(O)c(O)c2)oc2cc(O)cc(O)c12`, for which the AC50 is 0.322 µM (active).
With `Cc1nc(-c2ccc3c(c2)CCN(CCC2CCC(NC(=O)/C=C/c4ccc(F)cc4)CC2)CC3)no1` (stereo not given), the molecule was classed as inactive.
Same read-out and setting: the result for `CCCCCCCCCCCCCO` reads “inactive”.
As for `CC(C)(C)c1cc(O)c(C(C)(C)C)cc1O`, the AC50 was 89.2 µM (active).
As for `CCCCCCCCCCCCCCCCCC(=O)O`, the call was inactive.
The same measure, in the same setting: the result for `CCOC(=O)CCC(=O)OCC` reads “inactive”.
Turning to `COc1ccc(S(=O)(=O)N2C(=O)[C@@](c3ccccc3OC)(N3C[C@H](O)C[C@H]3C(=O)N(C)C)c3cc(Cl)ccc32)c(OC)c1`, the AC50 is 34.8 µM (active).
With `COc1cc(-c2nc(NC(=O)c3cc4cc(C)cc(C)c4n3CC(=O)O)sc2CCC2CCCCC2)c(OC)cc1Cl`, the AC50 was 7.32 µM (active).
The same measure, in the same setting: the result for `Cc1cccc(Nc2cc(Cl)nc(SCC(=O)O)n2)c1C` reads 50 µM (active).
Consider `Oc1ccc2c(c1)OC[C@@H](N1CCC(O)(c3ccc(F)cc3)CC1)[C@H]2O`, for which the molecule was classed as inactive.
`CCOC(=O)C(C)(C)Oc1ccc(Cl)cc1`: the AC50 is 15.8 µM (active).
For the molecule `Cc1ccc(N(C)C)cc1`, the AC50 is 26.6 µM (active).
`CC1(C)NC(=O)NC1=O`: the molecule was called inactive.
The same measure, in the same setting: the result for `CN1CCCC1=O` reads “inactive”; that for `Cc1cccc([N+](=O)[O-])c1C`, “inactive”; that for `NCCO`, “inactive”.
Consider `c1cc(-c2ccncc2)ccn1`, for which the AC50 was 50 µM (active).
Regarding `COc1ccc2c(c1)c(CC(=O)O)c(C)n2C(=O)c1ccc(Cl)cc1`, the outcome was inactive.
As to `CNC(=O)[C@H]1O[C@@H](n2cnc3c(NCc4cc(Cl)ccc4OCc4cc(C)no4)ncnc32)[C@H](O)[C@@H]1N`, the molecule was classed as inactive.
With `CCOc1ccc2c(c1)C(C)=CC(C)(C)N2`, the AC50 is 1.61 µM (active).
On the same count and under the same terms, the result for `CC1=C(/C=C/C(C)=C/C=C/C(C)=C/CO)C(C)(C)CCC1` reads 41.5 µM (active).
With `CC(CO)OC(C)CO` (stereo not given) (tested in a mixture with another compound), the molecule was classed as inactive.
Turning to `Clc1cc(Cl)c(Cl)cc1Cl`, the result was inactive.
Same read-out and setting: then `CCCCCC(=O)O`, with “inactive”; and `Cc1cc(NC(=O)C(=O)O)cc(C)c1Oc1ccc(O)c2c1CCC2`, with “inactive”.
Consider `NC(=O)Cn1c(=O)cc(CCN2CCN(c3nccc4sccc34)CC2)c2ccc(F)cc21`, for which the AC50 is 12.6 µM (active).
